40 compounds from PubChem BioAssay (NCATS) can be followed below.

Inconclusive results are not listed. A call without a number means that no potency is given here. A number with no mark means an inactive call. Activity calls are given as the source filed them. Calls follow the shape of the dose curve; as a rule, active = well fitted inhibition curve with a large enough effect; inconclusive = small, poorly fitted or top-dose-only effect; inactive = flat fitted curve, though single readings scatter. Numbered stars: 1 amine (or outer) side, 2 acyl side, 3 side chain; on linkers, the order of the positions; unused ones are H or OH. Bridge positions count the residues as written; N and C are the ends. Square brackets hold non-standard residues; d marks the D form. Peptide text beside a SMILES is read from it. ξ: configuration not given here. X2 = CC(C)=CCc1cc(C(O)C(N[*:1])C(=O)[*:2])ccc1O; ξLac(3-iPr) = CC(C)CC(O)C(=O)O; NMeV = CN[CH](C(=O)O)C(C)C; X4 = O=C(CCC[*:2])[*:1]; βAla = NCCC(=O)O

The target of this assay is Aldehyde dehydrogenase, mitochondrial (Homo sapiens) (UniProt P05091). In words: qHTS for Inhibitors of the Aldehyde Dehydrogenase Family (ALDH2) Primary screen (AID 2061308). Also: nearly all actives have a fitted effect of over 55% in size. To be noted: ALDH2 enzyme inhibition qHTS, 1536-well; series mostly up to 56 µM. (In general: qHTS replaces the single test concentration by a dilution series.)
Take `CC[C@H](C)[C@@H]1NC(=O)[C@H](Cc2ccc(OC)cc2)NC(=O)CCCSC[C@@H](C(=O)N2CCC[C@H]2C(=O)N[C@@H](CC(C)C)C(=O)NCC(N)=O)NC(=O)[C@H](CC(N)=O)NC(=O)[C@H](CCC(N)=O)NC1=O` (Y(Me)IQNCPLG-NH2; linker N-5 via X4): the Potency result is “inactive”.
As for `Cc1ccc2c(Nc3ccc(Cl)cc3)nccc2c1Nc1ncccc1-c1ncnc2nc[nH]c12`, the Potency entry is “inactive”.
As to `C[C@H](N)C(=O)N[C@@H](Cc1ccc(O)cc1)C(=O)N1CCC[C@H]1C(=O)NCC(=O)N[C@@H](CCCCN)C(=O)N[C@@H](Cc1ccccc1)C(N)=O`, the activity change, negative = inhibition is 4.44% [at 11.2 µM].
In the case of `COc1ccc(C2C(C(=O)O)C(C(=O)O)C2c2ccc(OC)cc2O[C@@H]2O[C@H](CO)[C@@H](O)[C@H](O)[C@H]2O)c(O[C@@H]2O[C@H](CO)[C@@H](O)[C@H](O)[C@H]2O)c1` (stereo not given in full), the Potency entry was “inactive”.
For `CC(C)CC1OC(=O)C2CCCN2C(=O)CCNC(=O)C(Cc2ccccc2)NC(=O)C(C(C)C)N(C)C(=O)C(C(C)C)N(C)C1=O` (stereo not given) (cyclo([ξLac(3-iPr)][NMeV][NMeV]F[βAla]P); configuration not given here), the Potency result was “inactive”.
Take `OC[C@@]1(O)CO[C@@H](OC[C@H]2O[C@@H](OCc3ccccc3)[C@H](O)[C@@H](O)[C@@H]2O)[C@@H]1O`: the Potency result is “inactive”.
Consider `C=C1C(=O)O[C@@H]2/C=C(\C)CC/C=C(\C(=O)O[C@@H]3O[C@H](CO)[C@@H](O)[C@H](O)[C@H]3O)CC[C@@H]12`, for which the Potency result is “inactive”.
Turning to `COc1c(N2CC3CCCNC3C2)c(F)cc2c(=O)c(C(=O)O)cn(C3CC3)c12` (stereo not given), the Potency entry is “inactive”.
Turning to `CC(C)CC[C@@H](O)[C@](C)(O)[C@H]1CC[C@@]2(O)C3=CC(=O)[C@@H]4C[C@@H](O)[C@@H](O)C[C@]4(C)[C@H]3CC[C@]12C`, the Potency result was “inactive”.
On to `CC(=O)c1[nH]cc(CCC(=O)O)c1CC(=O)O`, for which the Potency result was “inactive”.
`CC[C@H]1OC(=O)[C@H](C)[C@@H](O[C@H]2C[C@@](C)(OC)[C@@H](O)[C@H](C)O2)[C@H](C)[C@@H](O[C@H]2O[C@H](C)C[C@H](N(C)C)[C@H]2O)[C@](C)(O)C[C@@H](C)C(=O)[C@H](C)[C@@H](O)[C@]1(C)O`: the Potency result was “inactive”.
`CC1=CC(=O)CC2C1(O)CCC(C)C21CC(c2ccoc2)OC1=O` (stereo not given): the Potency entry was “inactive”.
Regarding `O=C(OCC(O)CO[C@@H]1O[C@H](C(=O)O)[C@@H](O)[C@H](O)[C@H]1O)c1ccccc1` (stereo not given in full), the Potency entry was “inactive”.
Regarding `CCc1cc(CN2CC(C(=O)O)C2)sc1-c1noc(-c2ccc(Oc3ccccc3)cc2)n1`, the Potency result is “inactive”.
Same read-out and setting: the result for `CC(C)=CCc1cc(C(O)C2NC(=O)CNC(=O)C(Cc3c[nH]c4ccccc34)NC(=O)C3CCCN3C(=O)CNC(=O)C(C(C)C)NC(=O)CNC2=O)ccc1O` (stereo not given) (cyclo(G[X2]GVGPW); configuration not given here) reads “inactive”.
For `C[C@@H]1O[C@@H](O[C@H]2[C@H](OC(=O)[C@]34CCC(C)(C)C[C@H]3C3=CCC5[C@@]6(C)C[C@H](O)[C@H](O[C@@H]7O[C@H](CO)[C@@H](O)[C@H](O)[C@H]7O)[C@@](C)(CO)C6[C@H](O)C[C@@]5(C)[C@]3(C)C[C@H]4O)OC[C@H](O)[C@@H]2O)[C@H](O)[C@H](O)[C@H]1O[C@@H]1OC[C@@H](O)[C@H](O[C@H]2OC[C@](O)(CO)[C@H]2O)[C@H]1O` (stereo not given in full), the activity change, negative = inhibition was 5.31% [at 11.2 µM].
Regarding `COC1CC(OC2CCC3(C)C(=CCC4C3C(OC(C)=O)C(OC(=O)/C=C/c3ccccc3)C3(C)C(C(C)O)CCC43O)C2)OC(C)C1OC1CC(OC)C(OC2OC(C)C(OC3OC(CO)C(O)C(O)C3O)C(OC)C2O)C(C)O1` (stereo not given), the activity change, negative = inhibition is 13.8% [at 11.2 µM].
As to `C=C1C(OC(C)=O)C(=O)C2C(C)(C)C(OC(C)=O)CCC2(C)C1CC(OC(C)=O)/C(C)=C/COC(C)=O` (stereo not given), the Potency entry was “inactive”.
For `C[C@@H]1CCC2C(C)(C)[C@H](O)CC[C@]2(C)[C@@]12Cc1c(O)cc3c(c1O2)CN([C@@H](CCC(=O)O)C(=O)O)C3=O` (stereo not given in full), the Potency result was “inactive”.
Turning to `CC1[C@@H](O)[C@@H](O)C2[C@]3(C)C(C[C@H]4OC(=O)[C@H](O)[C@]1(O)[C@@]24C)C(C)(O)C[C@H](O)[C@H]3O` (stereo not given in full), the Potency entry is “inactive”.
The same measure, in the same setting: the same measure for `C=C1CC[C@@H]2[C@](C)(CO)[C@H](O)CC[C@@]2(C)[C@@H]1C/C=C1/C(=O)OC[C@@H]1O`: “inactive”.
On to `C=CC(C)(O)C(O)CC1C(C)(O)C(O)C(O)C2C(C)(C)CCCC21C` (stereo not given), for which the Potency entry was “inactive”.
As for `COC(=O)C1=C[C@@H](O)[C@@H](O)[C@H](O[C@@H]2O[C@H](CO)[C@@H](O)[C@H](O)[C@H]2OC(=O)/C=C/c2ccccc2)C1`, the Potency entry was “inactive”.
As for `C[C@@H]1CC[C@]2(C(=O)O)CC[C@]3(C)C(=CCC4[C@@]5(C)C[C@@H](O)[C@@H](O)C(C)(C)C5CC[C@]43C)C2[C@]1(C)O` (stereo not given in full), the Potency entry is “inactive”.
As to `CNc1cccc(CCOc2ccc3c(c2)CN(CC(F)(F)F)C(=O)[C@H](CC(=O)O)C3)n1`, the Potency result was “inactive”.
Consider `C=CCC/C=C/C#CCCCCCCCC[C@H]1C(=O)O[C@H](C)[C@@H]1O`, for which the Potency result is “inactive”.
On to `CCc1nn(CCO)c(CC)c1Oc1cc(C#N)cc(C#N)c1`, for which the Potency result is “inactive”.
As for `CN1CCN(S(=O)(=O)c2ccc(-c3cnc(N)c(C(=O)Nc4cccnc4)n3)cc2)CC1`, the Potency entry was “inactive”.
For `C=C[C@]1(C)C[C@H](O)[C@@H]2[C@H](OC(=O)[C@@H]2C)C1/C(C)=C/O[C@@H]1O[C@H](CO)[C@@H](O)[C@H](O)[C@H]1O` (stereo not given in full), the Potency entry is “inactive”.
Take `COc1ccc2nccc(C(=O)CC[C@@H]3CCN(CC#Cc4cc(F)cc(F)c4F)C[C@@H]3C(=O)O)c2c1`: the Potency result was “inactive”.
Turning to `Cc1cc2nc(NCCCO)n(CC(=O)c3cc(C(C)(C)C)c(O)c(C(C)(C)C)c3)c2cc1C`, the Potency result was “inactive”.
For the compound `COC(=O)c1ccc(N2CCN(C)CC2)c(NC(=O)c2cccc(OC)c2)c1`, the Potency result is “inactive”.
Consider `CO[C@@H]1CC[C@H](OC[C@]2(COC(=O)c3ccc(C)[nH]3)[C@H](OC(C)=O)CC[C@@]3(C)[C@@H]4CC=C(C)[C@@H](C5=C(O)C(=O)OC5O)[C@]4(C)CC[C@@H]32)O[C@H]1C` (stereo not given in full), for which the Potency result was “inactive”.
In the case of `CCOc1ccc(-c2ccc(Cn3c(CC(C)(C)C(=O)O)c(SC(C)(C)C)c4cc(OCc5ccc(C)cn5)ccc43)cc2)cn1`, the Potency result is “inactive”.
Regarding `C[C@@H]1O[C@@H](O[C@H]2[C@H](O)[C@@H](O[C@@H]3O[C@H](CO)[C@H](O)[C@H](O)[C@H]3O)[C@H](O[C@H]3CC[C@@]4(C)C(CC[C@]5(C)C4CC=C4[C@@H]6CC(C)(C)CC[C@]6(C(=O)O[C@@H]6O[C@H](CO)[C@@H](O)[C@H](O)[C@H]6O)CC[C@]45C)C3(C)C)O[C@@H]2C(=O)O)[C@H](O)[C@H](O)[C@H]1O` (stereo not given in full), the Potency entry was “inactive”.
Same read-out and setting: the result for `CC(=O)O[C@H]1CC(C)(C)CC2[C@]13CO[C@@]21CCC2[C@@]4(C)CC[C@H](O[C@@H]5OC[C@H](O[C@@H]6O[C@H](CO)[C@@H](O)[C@H](O)[C@H]6O[C@@H]6OC[C@@H](O)[C@H](O)[C@H]6O)[C@H](O)[C@H]5O[C@@H]5O[C@H](CO)[C@@H](O)[C@H](O)[C@H]5O)[C@@](C)(CO)C4CC[C@@]2(C)[C@]1(C)C[C@H]3O` (stereo not given in full) reads “inactive”.
Take `CCC(C)C(=O)OC1CC(O)C23C4OCC5(C(O)CC2C1(C)C(O)O4)C3C(=O)C(O)C1(C)C(O)(c2ccoc2)CC2OC251` (stereo not given): the Potency entry was “inactive”.
Regarding `C/C=C(/C=C(C)/C=C/C=C/C=C(\C)C(=O)C12OC1C(O)(CCO)NC2=O)C(=O)OC` (stereo not given), the Potency entry was “inactive”.
Turning to `CC(=O)OC1C(O)C(C)=C(CCC(C)CC(=O)O)C2(C)CCCC(C)(C)C12` (stereo not given), the Potency entry is “inactive”.
Same read-out and setting: the result for `COc1cc2ncnc(Nc3cccc(I)c3)c2cc1OC` reads “inactive”.
